Test results from PubChem BioAssay (EPA / NIEHS).
Active and inactive are the calls of the source. The calls were made as follows: active = hit-call score of the fitted dose curve at least 0.9, where 1 is the maximum; inactive = score below 0.9.

Assay: ATG_E_Box_CIS: Attagene CIS-FACTORIAL HepG2 Assay for human Enhancer Box (E-box) (AID 2282936)
Conditions: HepG2 E-box cis-reporter transcription, actives raise or lower the signal
Procedure: ATG_CIS is a cell-based, multiplexed-readout assay that uses HepG2, a human liver cell line, with measurements taken at 24 hours after chemical dosing in a 24-well plate.ATG_E_Box_CIS is one of 52 assay component(s) measured or calculated from the ATG_CIS assay. It is designed to make measurements of mRNA induction, a form of inducible reporter, as detected with fluorescence intensity signals by Reverse transcription polymerase chain reaction (RT-PCR) and Capillary electrophoresis technology.Data from the assay component ATG_E_Box_CIS was analyzed into 1 assay endpoint. This assay endpoint, ATG_E_Box_CIS, was analyzed with bidirectional fitting relative to DMSO as the negative control and baseline of activity. Using a type of inducible reporter, measures of mRNA for gain or loss-of-signal activity can be used to understand the reporter gene at the transcription factor-level as they relate to the gene USF1. Furthermore, this assay endpoint can be referred to as a primary readout, because this assay has produced multiple assay endpoints where this one serves a reporter gene function. To generalize the intended target to other relatable targets, this assay endpoint is annotated to the dna binding intended target family, where the subfamily is basic helix-loop-helix protein.
Human liver HepG2 cells are transiently transfected with multiple reporter transcription units (MRTUs) in 6-well plates using FuGene 6 reagent (Roche; 3 ml FuGene/1 mg DNA). The MRTU constructs are regulated by a cis-regulating element (promoter). […] A major difference between the CIS and TRANS system is that in CIS activities of endogenous TFs are measured, whereas the TRANS assay evaluates changes in activities of exogenous, chimeric NR-Gal4 proteins. […] At the end of 24 hour incubation, total RNA was isolated using TriZol reagent (Invitrogen). The isolated RNA is then reverse-transcribed using oligo(dT) primer and Mo-MLV reverse transcriptase (Invitrogen) with DNAse I (Ambion) treatment for 30 min. The one-tenth of the produced cDNA was amplified by PCR using Taq DNA polymerase (Invitrogen) and two reporter sequence-specific primers. The PCR products were fluorescently labeled by primer extension with 6-arboxyfluorescein (6-FAM) 5'-labeled reporter sequence-specific primer (2 min at 95 C, 20 s at 68 C and 10 min at 72 C) and these products were digested with 5U of HpaI (New England Biolabs) for 2h at 37 C. The fragments were purified using Qiaquick PCR columns (Qiagen), analyzed on an ABI 3130xL genetic analyzer (Applied Biosystems) with peak positions identified by using a set of X-rhodamine (ROX)-labeled MapMarker1000 molecular weight standards (BioVentures). The raw capillary electrophoresis data was processed using Attagraph software (Attagene).
In the case of COC(C)(C)CCC[C@H](C)C/C=C/C(C)=C/C(=O)OC(C)C, the outcome was “inactive”.
In the case of CCNCC, the outcome was “inactive”.
In the case of O=C(CCl)c1ccccc1, the AC50 was 16.2 µM (active).
For CCc1cc(C)cc(CC)c1-c1c(OC(=O)C(C)(C)C)n2n(c1=O)CCOCC2, the outcome was “inactive”.
In the case of O=[N+]([O-])c1cc([N+](=O)[O-])c2ccccc2c1, the AC50 was 10.5 µM (active).
For CCOP(=O)(OCC)Oc1ccc([N+](=O)[O-])cc1, the outcome was “inactive”.
With Cc1ncc(C[n+]2csc(CCO)c2C)c(N)n1 the outcome was “inactive”.
In the case of CC[N+](=O)[O-], the outcome was “inactive”.
With COc1cc(OC)c(OC)cc1C=O the outcome was “inactive”.
In the case of Nc1c(Cl)c(Cl)c(Cl)c(Cl)c1Cl, the outcome was “inactive”.
With C=CCN(CC=C)C(=O)C(Cl)Cl the outcome was “inactive”.
With CCOP(=O)(OCC)OCC the outcome was “inactive”.
For N#CC(c1ccccc1)c1ccccc1, the outcome was “inactive”.
In the case of C=CC(=O)OCC(CC)CCCC (stereo not given), the outcome was “inactive”.
With O=C(CCN1CC1)OCC(CO)(COC(=O)CCN1CC1)COC(=O)CCN1CC1 the outcome was “inactive”.
In the case of CCC(C)c1cc(C(C)(C)C)cc(-n2nc3ccccc3n2)c1O (stereo not given), the outcome was “inactive”.
For O=C(NC(=O)c1c(F)cccc1F)Nc1ccc(Oc2ccc(C(F)(F)F)cc2Cl)cc1F, the outcome was “inactive”.
In the case of CCOC(=O)N(C)N=O, the outcome was “inactive”.
In the case of CC(C)C#N, the outcome was “inactive”.
With CC(O)CN(CC(C)O)CC(C)O (stereo not given) the outcome was “inactive”.
For c1ccc(Nc2ccc3ccccc3c2)cc1, the outcome was “inactive”.
With [Cl-].[Cl-].[Cl-].[Yb+3] the outcome was “inactive”.
In the case of CC(C)c1ccc(O)cc1, the outcome was “inactive”.
For CNC(=O)Oc1cc(C)c(SC)c(C)c1, the outcome was “inactive”.
For [N-]=[N+]=CC(=O)OC[C@H](N)C(=O)O, the outcome was “inactive”.
For CCCCCCCCCCCC#N, the outcome was “inactive”.
With C[N+](=O)[O-] the outcome was “inactive”.
With Cc1ccc(C)c2ccccc12 the outcome was “inactive”.
For O=C(O)CCl, the outcome was “inactive”.
With CC(C)C(=O)Cl the outcome was “inactive”.
With CCC1CCC(=O)O1 (stereo not given) the outcome was “inactive”.
For Nc1ccc(Cl)c(Cl)c1, the outcome was “inactive”.
For Cc1ccc(N(SC(F)(Cl)Cl)S(=O)(=O)N(C)C)cc1, the outcome was “inactive”.
With CC(C)(O)C#N the outcome was “inactive”.
For CCCCNP(N)(N)=S, the outcome was “inactive”.
In the case of ClCCCCCCCl, the outcome was “inactive”.
With O=S(=O)(O)O the outcome was “inactive”.
In the case of Cc1ccccc1CCl, the outcome was “inactive”.
With CCC(=O)c1ccc(Cl)cc1 the outcome was “inactive”.
In the case of CC(C)CCCCCCCOP(=O)(Oc1ccccc1)Oc1ccccc1, the outcome was “inactive”.
